Consider nine compounds from PubChem BioAssay (NCI).

About 83,000 compounds went through this panel and 20% of them were active in at least one assay; those are over-represented in the sample as a whole.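 The endpoint reported here, percent growth, reads 100 for growth as untreated, 0 for no net growth and -100 for all cells dead.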 Values without a mark were called inactive. The source made the active and inactive calls. The calls were made as follows: active = growth percent below 10; inactive = the rest.

Test systems include RPMI-8226 leukemia; OVCAR-8 ovarian; OVCAR-5 ovarian; OVCAR-4 ovarian; SK-OV-3 ovarian; IGROV1 ovarian; OVCAR-3 ovarian; HS 578T breast; NCI/ADR-RES ovarian; T-47D breast; BT-549 breast; MDA-MB-435 melanoma; SW-620 colon; MCF7 breast; HCT-116 colon; HCC-2998 colon; KM12 colon.
Assay in all cases: NCI-60 one-dose screen, 48 h (100 = growth as untreated, 0 = no growth, -100 = all killed)
Holding throughout (conditions): 10 µM unless noted

Consider `O=C(/C=C/c1ccc([N+](=O)[O-])o1)NNC(=O)c1cc2ccccc2cc1O`, for which the growth in the assay on RPMI-8226 leukemia was -6.98% (active); with OVCAR-8 ovarian it was 8.19% (active); with OVCAR-5 ovarian it was 45.7%; in the assay on OVCAR-4 ovarian, 29.3%; in the assay on SK-OV-3 ovarian, 32.8%; in the assay with IGROV1 ovarian it was -1.53% (active). In addition, the growth was -32.3% (active) in the assay on OVCAR-3 ovarian; 33% in the assay with HS 578T breast; 5.33% (active) in the assay on NCI/ADR-RES ovarian; 2.44% (active) in the assay on T-47D breast; -4.88% (active) in the assay with BT-549 breast; -13.3% (active) in the assay with MDA-MB-435 melanoma. In addition, the growth is -5.85% (active) in the assay on SW-620 colon; 32.9% in the assay on MCF7 breast; -100% (active) with HCT-116 colon; -18.4% (active) in the assay with HCC-2998 colon; 11.6% in the assay on KM12 colon.

With `COc1ccc(C(=O)C(C)C)c2ccccc12`, the growth in the assay on RPMI-8226 leukemia is 82.5%; in the assay with OVCAR-8 ovarian it was 126%; with OVCAR-5 ovarian it was 98%; with OVCAR-4 ovarian, 108%; with SK-OV-3 ovarian, 107%; with IGROV1 ovarian it was 128%. The growth in the assay with OVCAR-3 ovarian was 120%; in the assay with HS 578T breast it was 90.8%; in the assay with NCI/ADR-RES ovarian, 107%; in the assay on T-47D breast, 92.2%; in the assay on BT-549 breast, 113%; with MDA-MB-435 melanoma, 97.9%. Moreover, the growth in the assay on SW-620 colon is 95.2%; in the assay on MCF7 breast, 107%; with HCT-116 colon it was 101%; in the assay with HCC-2998 colon, 107%; in the assay on KM12 colon, 101%.

In the case of `COc1cc(CCC[P+](c2ccccc2)(c2ccccc2)c2ccccc2)c(OC)c(OC)c1OC`, the growth in the assay on RPMI-8226 leukemia is 68.4%; with OVCAR-8 ovarian it was 85.6%; with OVCAR-5 ovarian it was 79.6%; in the assay with OVCAR-4 ovarian, 49.8%; in the assay on SK-OV-3 ovarian, 83.5%; in the assay on IGROV1 ovarian, 70.5%. In addition, the growth in the assay on OVCAR-3 ovarian was 72%; with HS 578T breast, 51.8%; with NCI/ADR-RES ovarian, 77.7%; with T-47D breast it was 63.5%; in the assay on BT-549 breast it was 72.9%; in the assay with MDA-MB-435 melanoma it was 0.374% (active). Further, the growth in the assay on SW-620 colon is 82.6%; in the assay on MCF7 breast, 39%; with HCT-116 colon, 61.9%; in the assay with HCC-2998 colon, 100%; in the assay with KM12 colon, 75.9%.

Consider `CCOC(=O)CC1C(COC(=O)NC)OC(n2cnc3c(NC(=O)Nc4ccccc4)ncnc32)C1O[Si](C)(C)C(C)(C)C` (stereo not drawn), for which the growth was 39.7% in the assay with RPMI-8226 leukemia; 74% with OVCAR-8 ovarian; 94.2% in the assay on OVCAR-5 ovarian; 41.6% in the assay with OVCAR-4 ovarian; 94.9% in the assay with SK-OV-3 ovarian; 49.1% in the assay with IGROV1 ovarian. Further, the growth in the assay with OVCAR-3 ovarian was 51.1%; in the assay on HS 578T breast it was 57.1%; with NCI/ADR-RES ovarian, 48.1%; in the assay on T-47D breast, 29.1%; in the assay on BT-549 breast, 64.5%; in the assay on MDA-MB-435 melanoma it was 49.3%. In addition, the growth in the assay on SW-620 colon is 72.2%; with MCF7 breast, 11.7%; in the assay with HCT-116 colon it was 17.1%; in the assay on HCC-2998 colon it was -8.59% (active); with KM12 colon, 31.2%.

Consider `CNc1nc2c(s1)C(c1cccc(F)c1)CC(=O)N2` (stereo not drawn), for which the growth in the assay with RPMI-8226 leukemia is 106%; in the assay with OVCAR-8 ovarian it was 102%; in the assay with OVCAR-5 ovarian, 97.1%; in the assay with OVCAR-4 ovarian it was 107%; with SK-OV-3 ovarian, 100%; with IGROV1 ovarian, 107%. Also, the growth in the assay on OVCAR-3 ovarian was 99.1%; in the assay on HS 578T breast, 94.3%; in the assay on NCI/ADR-RES ovarian, 103%; with T-47D breast, 94.8%; in the assay on BT-549 breast it was 94.5%; with MDA-MB-435 melanoma it was 99.9%. Moreover, the growth is 102% with SW-620 colon; 95.2% in the assay on MCF7 breast; 99.8% in the assay with HCT-116 colon; 104% in the assay on HCC-2998 colon; 101% in the assay on KM12 colon.

As to `Cc1cc(=O)oc2cc(OC(=O)CN3CCN(C)CC3)ccc12`, the growth was 103% with RPMI-8226 leukemia; 103% with OVCAR-8 ovarian; 101% in the assay with OVCAR-5 ovarian; 96.6% in the assay on OVCAR-4 ovarian; 107% with SK-OV-3 ovarian; 115% with IGROV1 ovarian. Moreover, the growth is 105% in the assay on OVCAR-3 ovarian; 97.9% in the assay on HS 578T breast; 105% in the assay on NCI/ADR-RES ovarian; 102% in the assay with T-47D breast; 114% in the assay with BT-549 breast; 100% in the assay with MDA-MB-435 melanoma. Further, the growth was 96.2% in the assay with SW-620 colon; 93.1% in the assay on MCF7 breast; 95.8% in the assay on HCT-116 colon; 108% with HCC-2998 colon; 99.5% in the assay with KM12 colon.

Regarding `CCOc1c(B(O)O)cccc1-c1nc2ccc3[nH]ncc3c2c2c1CCCC2`, the growth was 39.5% in the assay with RPMI-8226 leukemia; 65% in the assay on OVCAR-8 ovarian; 74.7% in the assay with OVCAR-5 ovarian; 93.3% in the assay with OVCAR-4 ovarian; 72% in the assay with SK-OV-3 ovarian; 77.6% in the assay with IGROV1 ovarian. The growth with OVCAR-3 ovarian was 113%; with HS 578T breast, 34.5%; in the assay on NCI/ADR-RES ovarian, 62.7%; in the assay on T-47D breast it was 75.5%; in the assay on BT-549 breast, 25.1%; in the assay with MDA-MB-435 melanoma, 90.1%. In addition, the growth in the assay on SW-620 colon is 38.3%; with MCF7 breast, 59.4%; in the assay on HCT-116 colon it was 34.8%; in the assay on HCC-2998 colon, 51%; in the assay on KM12 colon it was 32.2%.

In the case of `CN1CCN(Cc2ccc(NC(=O)c3cncc(C#Cc4cnccc4C#N)c3)cc2C(F)(F)F)CC1`, the growth in the assay with RPMI-8226 leukemia is 34.1%; with OVCAR-8 ovarian it was 74.2%; with OVCAR-5 ovarian it was 60.5%; in the assay with OVCAR-4 ovarian it was 35.9%; with SK-OV-3 ovarian, 101%; in the assay on IGROV1 ovarian it was 67.2%. The growth in the assay on OVCAR-3 ovarian is 86.3%; with HS 578T breast, 24%; in the assay on NCI/ADR-RES ovarian it was 74%; in the assay on T-47D breast, 93.5%; with BT-549 breast, 76.5%; in the assay with MDA-MB-435 melanoma it was 42%. Moreover, the growth was 50.7% in the assay on SW-620 colon; 42.5% in the assay with MCF7 breast; 24% with HCT-116 colon; 50.8% in the assay with HCC-2998 colon; 22.3% in the assay on KM12 colon.

Regarding `O=C(N/N=C/c1ccc(Cl)cc1)c1ccc(C(F)(F)F)nc1Nc1cccc(C(F)(F)F)c1`, the growth was 3.59% (active) in the assay with RPMI-8226 leukemia; 24% with OVCAR-8 ovarian; 28% in the assay with OVCAR-5 ovarian; 18.6% with OVCAR-4 ovarian; 23.8% with SK-OV-3 ovarian; 21.1% in the assay on IGROV1 ovarian. For the same compound, the growth with OVCAR-3 ovarian was -45.2% (active); with HS 578T breast it was 4.32% (active); in the assay with NCI/ADR-RES ovarian, -36.2% (active); in the assay on T-47D breast, 3.73% (active); with BT-549 breast it was 9.33% (active); with MDA-MB-435 melanoma, 34.8%. Further, the growth in the assay with SW-620 colon is 8.01% (active); in the assay on MCF7 breast it was 0.997% (active); in the assay with HCT-116 colon it was -33.6% (active); in the assay on HCC-2998 colon, -38.9% (active); in the assay on KM12 colon it was 8.69% (active).
